# Key:
# [1] = target: Mitogen-activated protein kinase 11 (Homo sapiens) (UniProt Q15759); details: at 1 µM
# [2] = target: Mitogen-activated protein kinase 11 (Homo sapiens) (UniProt Q15759); details: at 10 µM
# [3] = target: T1, Serine/threonine-protein kinase Sgk1 (Homo sapiens) (UniProt O00141); details: at 10 µM
# T1 sequence (whole entry): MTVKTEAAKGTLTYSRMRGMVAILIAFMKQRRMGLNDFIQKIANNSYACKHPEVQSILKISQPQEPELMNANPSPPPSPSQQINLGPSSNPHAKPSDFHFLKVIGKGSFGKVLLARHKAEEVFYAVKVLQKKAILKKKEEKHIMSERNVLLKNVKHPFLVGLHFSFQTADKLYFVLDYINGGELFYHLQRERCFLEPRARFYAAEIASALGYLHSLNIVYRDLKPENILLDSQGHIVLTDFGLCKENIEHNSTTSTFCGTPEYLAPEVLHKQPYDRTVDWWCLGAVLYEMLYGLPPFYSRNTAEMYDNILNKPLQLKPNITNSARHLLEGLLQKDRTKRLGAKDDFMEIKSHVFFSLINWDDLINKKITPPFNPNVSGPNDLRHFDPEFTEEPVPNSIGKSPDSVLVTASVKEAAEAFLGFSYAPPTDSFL
# [4] = target: Serine/threonine-protein kinase SIK1 (Homo sapiens) (UniProt P57059); details: at 1 µM
# Serine/threonine-protein kinase SIK1 (Homo sapiens), sequence (P57059 whole entry): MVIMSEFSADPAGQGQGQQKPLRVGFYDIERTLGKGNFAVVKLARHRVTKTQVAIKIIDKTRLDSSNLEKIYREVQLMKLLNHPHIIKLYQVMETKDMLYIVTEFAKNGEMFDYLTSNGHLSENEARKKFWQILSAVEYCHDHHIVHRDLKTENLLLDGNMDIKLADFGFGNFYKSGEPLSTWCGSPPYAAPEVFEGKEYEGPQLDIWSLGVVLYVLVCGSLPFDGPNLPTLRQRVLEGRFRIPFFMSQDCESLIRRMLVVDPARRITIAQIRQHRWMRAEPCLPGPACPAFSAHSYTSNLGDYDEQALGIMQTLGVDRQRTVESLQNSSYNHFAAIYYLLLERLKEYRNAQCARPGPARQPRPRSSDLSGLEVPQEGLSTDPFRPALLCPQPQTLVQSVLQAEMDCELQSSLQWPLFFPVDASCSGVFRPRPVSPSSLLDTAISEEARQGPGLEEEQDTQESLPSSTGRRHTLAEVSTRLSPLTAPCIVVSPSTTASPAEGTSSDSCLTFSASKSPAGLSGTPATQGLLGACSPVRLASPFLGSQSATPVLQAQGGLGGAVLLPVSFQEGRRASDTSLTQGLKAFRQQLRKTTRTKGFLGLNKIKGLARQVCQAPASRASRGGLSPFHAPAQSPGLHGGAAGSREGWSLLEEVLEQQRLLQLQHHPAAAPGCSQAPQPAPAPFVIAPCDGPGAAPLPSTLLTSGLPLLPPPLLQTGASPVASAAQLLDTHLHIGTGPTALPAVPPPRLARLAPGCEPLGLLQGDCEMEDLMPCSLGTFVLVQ
# [5] = target: T1, Serine/threonine-protein kinase Sgk1 (Homo sapiens); details: at 1 µM
# [6] = target: T2, Serine/threonine-protein kinase Sgk2 (Homo sapiens) (UniProt Q9HBY8); details: at 1 µM
# T2 sequence (whole entry): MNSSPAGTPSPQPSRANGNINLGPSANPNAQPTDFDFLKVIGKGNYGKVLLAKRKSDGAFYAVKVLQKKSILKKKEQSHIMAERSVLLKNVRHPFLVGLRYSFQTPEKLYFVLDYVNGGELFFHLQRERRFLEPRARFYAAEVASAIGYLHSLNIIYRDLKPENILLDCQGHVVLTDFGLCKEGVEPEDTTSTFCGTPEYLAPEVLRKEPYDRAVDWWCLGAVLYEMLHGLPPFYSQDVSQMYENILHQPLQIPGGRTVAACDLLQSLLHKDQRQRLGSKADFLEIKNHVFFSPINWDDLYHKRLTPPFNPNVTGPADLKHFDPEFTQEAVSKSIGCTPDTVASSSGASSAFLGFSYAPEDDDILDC
# [7] = target: T2, Serine/threonine-protein kinase Sgk2 (Homo sapiens); details: at 10 µM
# [8] = target: T3, Serine/threonine-protein kinase Sgk3 (Homo sapiens) (UniProt Q96BR1); details: at 10 µM
# T3 sequence (whole entry): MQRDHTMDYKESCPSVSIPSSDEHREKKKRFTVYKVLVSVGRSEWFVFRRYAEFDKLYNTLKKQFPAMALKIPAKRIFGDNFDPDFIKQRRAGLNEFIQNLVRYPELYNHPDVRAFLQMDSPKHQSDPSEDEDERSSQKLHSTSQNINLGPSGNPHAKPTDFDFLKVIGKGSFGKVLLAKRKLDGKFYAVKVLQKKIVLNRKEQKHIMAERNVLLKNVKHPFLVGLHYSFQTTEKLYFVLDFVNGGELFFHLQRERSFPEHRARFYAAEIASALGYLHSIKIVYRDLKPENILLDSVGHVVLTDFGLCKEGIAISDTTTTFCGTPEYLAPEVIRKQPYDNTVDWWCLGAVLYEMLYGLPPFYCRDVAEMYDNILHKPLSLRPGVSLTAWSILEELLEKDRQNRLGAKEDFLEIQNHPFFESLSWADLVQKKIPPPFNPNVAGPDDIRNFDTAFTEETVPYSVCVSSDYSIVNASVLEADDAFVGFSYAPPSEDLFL
# [9] = target: T4, Mitogen-activated protein kinase 13 (Homo sapiens) (UniProt O15264); details: at 1 µM
# T4 sequence (whole entry): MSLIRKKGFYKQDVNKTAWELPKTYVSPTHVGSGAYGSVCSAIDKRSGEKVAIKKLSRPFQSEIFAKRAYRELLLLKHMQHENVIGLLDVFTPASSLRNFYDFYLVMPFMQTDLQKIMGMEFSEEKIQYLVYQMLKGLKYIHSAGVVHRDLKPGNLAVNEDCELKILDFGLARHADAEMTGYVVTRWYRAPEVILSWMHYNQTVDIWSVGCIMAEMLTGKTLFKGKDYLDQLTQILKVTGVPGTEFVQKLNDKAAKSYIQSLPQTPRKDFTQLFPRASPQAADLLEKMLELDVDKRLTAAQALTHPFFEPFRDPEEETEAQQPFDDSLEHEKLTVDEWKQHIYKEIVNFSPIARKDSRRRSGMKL
# [10] = target: T4, Mitogen-activated protein kinase 13 (Homo sapiens); details: at 10 µM
# Mitogen-activated protein kinase 11 (Homo sapiens), sequence (Q15759 whole entry): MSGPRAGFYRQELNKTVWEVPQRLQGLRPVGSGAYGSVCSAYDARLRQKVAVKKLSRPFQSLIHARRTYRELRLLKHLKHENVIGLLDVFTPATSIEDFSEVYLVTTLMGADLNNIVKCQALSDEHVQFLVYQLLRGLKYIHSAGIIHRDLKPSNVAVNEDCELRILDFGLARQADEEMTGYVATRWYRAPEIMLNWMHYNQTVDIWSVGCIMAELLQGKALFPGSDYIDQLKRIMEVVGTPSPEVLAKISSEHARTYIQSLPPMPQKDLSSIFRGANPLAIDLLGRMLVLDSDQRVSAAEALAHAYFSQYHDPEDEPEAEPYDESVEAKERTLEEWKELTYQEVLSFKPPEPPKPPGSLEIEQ
Structure (SMILES),residual activity [1] [%],residual activity [2] [%],residual activity [3] [%],residual activity [4] [%],residual activity [5] [%],residual activity [6] [%],residual activity [7] [%],residual activity [8] [%],residual activity [9] [%],residual activity [10] [%]
O=c1c(-c2ccc(F)cc2)c(-c2ccncc2)[nH]n1-c1ccc(Cl)cc1,23,5,101,141,,,,,,
NC(=O)c1ccc(-c2nc(-c3ccc4c(c3)OCCO4)c(-c3ccccn3)[nH]2)cc1,93,88,90,,98,97,89,,,
CC(C)[C@H](CO)Nc1nc(Nc2cc(N)cc(Cl)c2)c2ncn(C(C)C)c2n1,119,99,,,,95,51,92,,
O=C(O)/C=C/c1cc(Br)c(Br)c(Br)c1Br,107,126,49,,100,83,41,84,103,93
Nc1nc(Nc2ccc(S(N)(=O)=O)cc2)nn1C(=O)c1c(F)cccc1F,102,77,75,50,124,,49,79,,31
O=C(CCCc1ccc(-c2ccccc2F)cc1)Nc1ccc(O)cc1,105,95,179,,83,131,135,,105,96
CCCCc1c(-c2ccc(OC)cc2)[nH]c2nccnc12,106,,117,86,106,90,81,88,,
O=C1Cc2c([nH]c3ccc(Br)cc23)-c2ccccc2N1,98,89,81,91,95,99,74,83,98,68
O=c1cc(N2CCOCC2)oc2c1ccc1ccccc12,93,101,97,95,105,92,86,97,100,95
O=C(c1ccccc1)c1ccc(N2CCOCC2)cc1O,96,91,95,97,79,134,68,88,,
O=C(NC(NC(=S)Nc1ccc(F)c([N+](=O)[O-])c1)C(Cl)(Cl)Cl)C(c1ccccc1)c1ccccc1 (configuration not stated),98,97,83,136,,,,77,95,104
CN([C@@H](Cc1ccc(OS(=O)(=O)c2cccc3cnccc23)cc1)C(=O)N1CCN(c2ccccc2)CC1)S(=O)(=O)c1cccc2cnccc12,113,,,,123,,,83,81,
CSc1nc(-c2ccc(F)cc2)c(-c2ccnc(NC(C)c3ccccc3)c2)[nH]1 (configuration not stated),10,-2,,144,,,91,,,
Nc1ncnc2c1cnn2-c1ccccc1,97,85,98,,90,,68,93,,
O=C1Cc2c([nH]c3ccc([N+](=O)[O-])cc23)-c2ccccc2N1,100,103,,100,,65,68,,,
CCCC(=O)Oc1ccc2[nH]c(C(=O)c3cc4ccccc4[nH]3)cc2c1,104,,95,83,101,99,96,85,104,86
O=c1cc(N2CCNCC2)oc2c(-c3ccccc3)cccc12,95,105,98,82,80,,79,90,,83

Structure (SMILES),residual activity [1] [%],residual activity [2] [%],residual activity [3] [%],residual activity [4] [%],residual activity [5] [%],residual activity [6] [%],residual activity [7] [%],residual activity [8] [%],residual activity [9] [%],residual activity [10] [%]
CC(C)(C)c1nc2c3ccc(F)cc3c3c(=O)[nH]ccc3c2[nH]1,62,69,68,31,63,63,55,,,
Cn1sc(=O)n(Cc2ccccc2)c1=O,89,89,96,,91,91,,86,100,98
CC(C)(C)n1nc(Cc2cccc3ccccc23)c2c(N)ncnc21,64,22,127,72,100,101,78,105,101,95
Nc1ncnc2[nH]nc(Nc3ccc(F)cc3)c12,103,,74,48,94,113,43,80,103,94
O=C1NC(=O)c2c1c1c3ccccc3[nH]c1n1cncc21,90,87,47,83,66,52,38,67,93,88
CCOC(=O)c1c(C)[nH]c(/C=C2\C(=O)Nc3ccccc32)c1C,98,77,,,,82,76,,,
COc1ccc(-c2cnc3c(-c4ccsc4)cnn3c2)cc1,94,95,94,87,99,97,83,,,
COc1cc2c(cc1OC)-c1n[nH]c(Nc3cccc(F)c3)c1C2,60,25,,4,70,109,98,,102,74
NC(=O)Nc1sc(-c2ccc(F)cc2)cc1C(N)=O,89,68,,28,,,,85,90,73
CN(C)S(=O)(=O)c1ccc2c(c1)/C(=C/c1cc3c([nH]1)CCCC3)C(=O)N2,94,,96,,82,115,95,,97,96
O=C1Nc2ccc(Cl)cc2/C1=C/c1cc(Cl)c(O)c(Cl)c1,88,67,69,72,64,84,55,81,,93
COc1cc2nccc(Oc3ccc(NC(=S)NC(=O)c4ccccc4C)cc3)c2cc1OC,83,87,,32,,99,,79,101,87
Nc1ncnc2c1c(-c1ccc(Oc3ccccc3)cc1)cn2C1CCCC1,87,75,111,78,110,98,78,86,95,
COc1cc2nccc(Oc3ccc(NC(=O)Nc4cc(C)on4)c(Cl)c3)c2cc1OC,19,,,,,103,79,,,97
Fc1ccc(-c2nc3n(c2-c2ccncc2)CCS3)cc1,80,23,,139,,,,,,
O=C1Nc2ccccc2/C1=C\c1c(Cl)[nH]c2ccccc12,99,,,,,,,,,

# — ChEMBL document CHEMBL2218924, “A broad activity screen in support of a chemogenomic map for kinase signalling research and drug discovery” (Biochem J, 2013)
